Bioassay records: PubChem BioAssay, National Center for Advancing Translational Sciences (NCATS)
IL-1B inflam inh: inhibitors of inflammasome signaling (IL-1 beta secretion) | activity change, % at 57.5 µM | THP-1 LPS/ATP IL-1B secretion, AlphaLISA, 16 h; hits give low values | 360,000 compounds, 4.7% hits; in the data active = activity change below about -50%; inconclusive = mostly about -30% to -49%
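THP-1 cells pretreated 1 hr with compounds (up to 57.5 uM final), then stimulated with LPS (250 ng/mL final) plus ATP (1.25 mM final); secreted IL-1B measured by AlphaLISA after 16 hr, decreased signal indicating inhibition.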
HT1080-NT tox: kills 2HG-producing HT-1080-NT fibrosarcoma cells; HT-1080-NT fibrosarcoma viability, CellTiter-Glo ATP luminescence, 48 h; Potency, µM (top dose mostly 46.1 µM), without a hit: at the top dose activity, negative = less viability, actives largely listed as cytotoxic; 360,000 compounds, 1.6% hits; AID 686970;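 note: NT is the 2HG producing partner of a matched IDH1 knockdown line; potency is the fitted concentration of half-maximal effect; 0% = DMSO-treated cells and -100% = media-only wells without cells; nearly all actives have a fitted effect of over 55% in size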
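HT-1080-NT fibrosarcoma cells (2HG-overproducing), 750 cells/well in RPMI with 5% FBS, dosed after 2 h and incubated 48 h at 37C. CellTiter-Glo luminescence normalized to DMSO and no-cell wells; concentration-response curves fitted and classed.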
DT40 TDP1 CPT: growth inhibition of DT40 Tdp1-/-;hTDP1 cells with camptothecin (screen for TDP1 inhibitors); chicken DT40 Tdp1-/-;hTDP1 cells + 20 nM CPT, ATP luminescence, 48 h; Potency, µM (series often up to 46.2 µM), without a hit: top-dose activity change, negative = growth inhibition, most hits filed as inhibitors; 420,000 compounds, 12% hits; note: potency is the fitted concentration of half-maximal effect; nearly all actives have a fitted effect of over 55% in size
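Cell growth measured by CellTiter-Glo luminescence after a minimum 48 h, 37 C compound exposure with 20 nM CPT in Tdp1-knockout DT40 cells stably expressing hTDP1, seeded 400/well; qHTS titration format.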
HT1080 IDH1KD tx: toxicity to HT-1080 IDH1 knockdown cells (counter line) | Potency, µM (highest dose often 46.1 µM), for inactives: at the highest dose activity, negative = toxicity, most hits filed as cytotoxic | AID 686971 | HT-1080 IDH1 knockdown viability, ATP luminescence, 48 h | 360,000 compounds, 2% hits;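 note: potency is the fitted concentration of half-maximal effect; 0% = DMSO wells and -100% = cell-free medium wells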
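Viability of IDH1-knockdown HT-1080 fibrosarcoma cells was assessed by CellTiter-Glo after 48 h at 37 °C with titrated compound; concentration-effect curves were classified by fit quality and response size.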
12-LOX inh: ALOX12 (human) lipoxygenase inhibition | P18054 | AID 1671190 | Potency, µM (series often up to 108 µM), for inactives: top-dose activity change, negative = inhibition, hits mostly inhibitors | purified 12hLO, xylenol orange hydroperoxide absorbance | 580,000 compounds, 1.1% hits; note: potency is the fitted concentration of half-maximal effect
Target sequence (P18054 whole entry, looked up): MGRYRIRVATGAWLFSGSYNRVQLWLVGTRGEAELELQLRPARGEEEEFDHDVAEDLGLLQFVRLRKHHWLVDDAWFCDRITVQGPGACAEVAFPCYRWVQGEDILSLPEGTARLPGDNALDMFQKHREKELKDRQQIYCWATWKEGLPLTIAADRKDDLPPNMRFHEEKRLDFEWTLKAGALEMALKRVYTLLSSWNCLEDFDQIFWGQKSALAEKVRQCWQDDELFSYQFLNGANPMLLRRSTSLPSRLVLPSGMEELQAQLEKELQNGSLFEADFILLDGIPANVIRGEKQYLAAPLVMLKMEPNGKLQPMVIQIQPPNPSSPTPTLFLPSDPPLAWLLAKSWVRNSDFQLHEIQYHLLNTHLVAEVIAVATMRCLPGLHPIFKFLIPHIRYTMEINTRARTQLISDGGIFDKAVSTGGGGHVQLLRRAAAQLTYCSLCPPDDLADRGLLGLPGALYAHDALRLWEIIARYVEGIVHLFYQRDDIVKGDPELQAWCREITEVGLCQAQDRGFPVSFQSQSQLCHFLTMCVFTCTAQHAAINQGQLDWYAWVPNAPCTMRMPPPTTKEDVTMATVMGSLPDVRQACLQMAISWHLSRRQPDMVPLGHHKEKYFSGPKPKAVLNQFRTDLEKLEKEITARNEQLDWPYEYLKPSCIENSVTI
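Purified human 12hLO at 150 nM in 25 mM Hepes, 0.01% Triton X-100, pH 7.0, preincubated 15 min at room temperature with compound. Reaction started with 40 uM arachidonic acid, 30 min at room temperature. Hydroperoxide measured by Fe-xylenol orange, 573/405 nm absorbance ratio.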
TDP1 cell noCPT: qHTS for Inhibitors of human tyrosyl-DNA phosphodiesterase 1 (TDP1): qHTS in cells in absence of CPT; Potency, µM (titrated, usually from 46.2 µM), inactives show at the top dose activity change, negative = growth inhibition, actives largely listed as inhibitors; DT40 Tdp1-/- hTDP1 cells, no CPT, ATP luminescence, 48 h; AID 686978, 2013; 420,000 compounds, 15% hits; note: potency is the fitted concentration of half-maximal effect; nearly all actives have a fitted effect of over 55% in size
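A cellular qHTS used chicken DT40 cells lacking endogenous Tdp1 but carrying stably transfected human TDP1. Compounds were applied without camptothecin, and cell growth kinetics were judged by ATP-dependent luminescence after ≥48 hr.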
* hit, by the source's call; i = inactive; ? = inconclusive; / = no result given; [ ] = remark or other dose. The entries come from a sample that favours hits as a whole. Unless noted, calls come from the whole dose curve; as a rule, active = well fitted curve in the direction sought with a large enough effect; inconclusive = small, poorly fitted or top-dose-only effect, or another doubt; inactive = no such curve, though single readings can be large; an effect the other way counts as inactive or inconclusive. Unless noted, % is set by controls: 0 for no effect and ±100 for the full control effect.

SMILES | IL-1B inflam inh | HT1080-NT tox | DT40 TDP1 CPT | HT1080 IDH1KD tx | 12-LOX inh | TDP1 cell noCPT
COc1ccc2oc(=O)c(-c3csc(Nc4ccc(C)cc4)n3)cc2c1 | / | / | / | / | -27.9% | /
Cc1ccc(Cl)cc1N(C(=O)c1csnn1)C(C(=O)NC1CCCC1)c1ccco1 (stereo not drawn) | -13.6 | 15.9% | 0.3% | 0.0% | 1.8% | -11.7%
O=C(NC(c1ccccc1)c1ccsc1)C1CCN(Cc2ccc(Oc3ccccc3)cc2)CC1 (stereo not drawn) | ? | 18.4µM* | ? | 14.6µM* | ? | 18.4µM*
CC1CCCCC1NC(=O)c1cccc(S(=O)(=O)N2CCN(Cc3ccccc3)CC2)c1 (stereo not drawn) | 2.6 | -2.4% | 16.4µM* | -11.6% | 0.8% | 20.6µM*
C#CCOCCOCCOCCNc1nc(N2CCN(C(=O)CCCCCCCCCCNC(=O)Cn3cc(CCCCCN)nn3)CC2)nc(N2CCN(C(=O)CCCCCCCCCCNC(=O)[C@@H](CCSC)n3cc(CCO)nn3)CC2)n1 | -59.6* | -12.0% | ? | -14.6% | / | ?
Cc1ccc(C2=NC3(CCN(C(=O)c4sccc4C)CC3)ON2)cc1 | / | / | / | / | 14.3% | /
COc1ccc2nc3cc(Cl)ccc3c(C#N)c2c1 | 17.5 | 8.3% | 14.2% | 8.9% | -18.1% | 1.7%
Cc1ccc(N(Cc2ccco2)C(=O)c2ccc(N3CCCCC3)c([N+](=O)[O-])c2)cc1 | -22.5 | -9.6% | 20.6µM* | ? | -4.1% | 5.8µM*
Cc1cc(C)c2cc(C(=O)OCC(=O)N3CCCCC3C)[nH]c2c1 (stereo not drawn) | / | / | / | / | 0.1% | /
O=S(=O)(c1ccc(Cl)s1)N1CCN(CCc2ccccc2)CC1 | i | -12.9% | -21.2% | -10.1% | ? | -25.7%
COCc1nnc(NC(=O)c2ccc3c(ccn3C)c2)s1 | / | / | / | / | -4.4% | /
COC(=O)c1c(C)[nH]c(O)c1C=Nc1ccc(C(C)C)cc1 | -101.2* | 9.2% | ? | -4.4% | ? | 18.4µM*
CCN(CC)C(=O)Oc1ccc2ccccc2c1Br | -59.6* | ? | -6.0% | ? | -1.2% | ?
CC1(C)c2ssc(=S)c2-c2ccccc2N1C(=O)CSC1=NCCS1 | ? | 3.1% | ? | -11.4% | -14.1% | ?
CCN1CCCc2cc(CN(CCN3CCOCC3)C(=S)Nc3ccccc3OC)ccc21 | -3.3 | -4.2% | ? | -0.1% | -10.7% | 16.4µM*
Cc1cccc(NC(=O)C2c3ccccc3Oc3ccccc32)n1 | -11.2 | -23.9% | 14.6µM* | -31.4% | -19.0% | ?
Cc1ccc(C23CC4CC(CC(C(=O)N(C)C)(C4)C2)C3)cc1 | -19.4 | -0.2% | ? | -13.0% | 14.4% | 20.6µM*
c1ccc(Cc2nnc(N3CCCCC3)c3ccccc23)cc1 | -86.3* | -2.4% | -28.4% | ? | 0.8% | ?
C=CCn1c(SCC(=O)Nc2cc(C)c(Cl)cc2OC)nnc1-c1ccco1 | ? | ? | -14.7% | ? | -19.9% | ?
CC1(C(=O)N2CCC(c3ccccc3)CC2)CCc2cnc(Nc3ccncc3)nc21 (stereo not drawn) | / | / | / | / | 18.9%[176 µM] | /
Cc1nc(SCc2ccc(O)c([N+](=O)[O-])c2)n[nH]1 | 7.9 | -0.6% | ? | 4.4% | ? | -17.0%
COc1cc(NC(=O)CSc2nc3ccccc3nc2Cc2ccc(Cl)cc2)cc(OC)c1 | / | / | -7.2% | / | -15.0% | -16.2%
O=C(c1nc(-c2ccc(Cl)cc2)n2c1CCCCC2)N1CCN(c2ccccc2F)CC1 | / | / | ? | / | -16.3% | 16.4µM*
CCc1cccc(NC(=O)c2cc(S(=O)(=O)N3CCCCC3)ccc2N2CCOCC2)c1 | ? | -6.8% | 20.6µM* | -8.6% | -12.1% | 16.4µM*
CCOc1ccc2[nH]c(=O)c(CN(Cc3cccs3)C(CC)c3nnnn3C(C)(C)CC)cc2c1 (stereo not drawn) | ? | ? | 20.6µM* | ? | 3.0% | 18.4µM*
SMILES | IL-1B inflam inh | HT1080-NT tox | DT40 TDP1 CPT | HT1080 IDH1KD tx | 12-LOX inh | TDP1 cell noCPT
CCc1ccc(-c2cn(-c3nc(C)cc(C)n3)c(=N)o2)cc1 | -59.3* | -28.9% | ? | -12.7% | 0.0% | ?
O=C(NNc1ccc([N+](=O)[O-])cc1)c1ccccc1Cl | -1.3 | -7.5% | -9.2% | -2.7% | -8.0% | -29.9%
CN1CCC(Nc2ncc3ncnc(Nc4ccc(F)c(Cl)c4)c3n2)CC1 | / | / | ? | / | ? | 21.1µM*
COc1cccc(/C=N/Nc2ccnc(=O)[nH]2)c1O | 127.4 | ? | 0.0231µM* | ? | 15.7% | 0.0651µM*
CCOc1cc(/C=C/c2ccc3cccc([N+](=O)[O-])c3n2)ccc1O | -29.6 | -25.2% | ? | -24.7% | ? | 18.4µM*
COc1ccc2c(c1)cc(C(=O)NCCC(=O)Nc1ccc3c(c1)OCCO3)n2C | / | / | / | / | 0.0% | /
COC(=O)C1=C(C)N(Cc2ccccc2)C(=NCCCCO)N[C@H]1c1ccccc1 | 1.8 | -0.4% | ? | -10.2% | / | ?
Cc1ccc(-n2c(SCc3ccc(C#N)cc3)nnc2N2CCCC2)cc1 | / | / | / | / | 10.4% | /
COc1ccc(NC(=O)c2n[nH]c3ccccc23)cc1NS(=O)(=O)c1ccc(F)cc1 | / | / | / | / | 7.2% | /
CC1(C)CC(=O)C2=C(C1)OC1=C(C(=O)CC(C)(C)C1)C2c1cccc(O)c1 | / | / | / | / | -0.8% | /
c1ccc(CNc2nc(NCCOc3ccccc3)c3sccc3n2)cc1 | / | ? | 23.1µM* | ? | ? | 16.4µM*
COc1ccc(CNCC(O)(c2ccccc2)c2ccc(Cl)cc2)cc1 (stereo not drawn) | 0.0 | ? | ? | -25.7% | ? | 20.6µM*
COc1cccc(CN2C(=O)C(C)N(C(=O)c3c(F)cccc3F)c3ccccc32)c1 (stereo not drawn) | -14.0 | ? | 23.1µM* | -26.2% | 20.6% | 10.3µM*
C=CCOc1ccccc1CNc1ccc2[nH]c(=O)[nH]c2c1 | 22.6 | 5.5% | ? | 3.8% | 1.1% | 20.6µM*
CCOC(=O)c1cccc(NC(=O)CC2C(=O)N(c3ccc(OC)cc3)C(=O)N2C2CCCC2)c1 (stereo not drawn) | / | / | 23.1µM* | / | -25.8% | 23.1µM*
CCCOc1ccc(CNC(=S)N/N=C/c2ccc([N+](=O)[O-])cc2)cc1 | -7.4 | ? | ? | ? | 0.0% | 20.6µM*
